Rows were chosen to be rich in hits. Some 12% of all compounds tested hit in one or more screens of this group.
HP1b chromo inh – HTS for Inhibitors of HP1-beta Chromodomain Interactions with Methylated Histone Tails. actives 0.56% (n = 390,000). Chromobox protein homolog 1 (Homo sapiens), P83916. Potency, µM (series often up to 114 µM), for the others: at the top dose activity change, negative = inhibition, usual class: inhibitors. AlphaScreen HP1-beta / biotin-H3K9me3 peptide binding. AID 540317, 2011; also: nearly all actives have a fitted effect of over 70% in size
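Compound inhibition of the preformed complex between 50 nM HP1-beta and 50 nM biotinylated H3K9me3 peptide was read by AlphaScreen. Buffer was PBS pH 7.4 with 0.01% Tween-20. Incubations ran 30 min at room temperature, with 10 ug/mL donor/acceptor beads.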
BAZ2B inh – qHTS Assay for Inhibitors of BAZ2B. AlphaScreen BAZ2B-H3K14Ac peptide displacement. Bromodomain adjacent to zinc finger domain protein 2B (Homo sapiens), Q9UIF8. actives 4.4% (n = 360,000). Potency, µM (titrated, usually from 114 µM), for the others: at the highest dose activity change, negative = inhibition, usual class: inhibitors; also: % is scaled to controls: 0 for no effect and ±100 for the full control effect; nearly all actives have a fitted effect of over 60% in size
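Compounds, titrated to a top concentration of 110 uM, were incubated 30 min at room temperature with preformed BAZ2B/acetyl-K14 H3 peptide complex (50 nM each). Proximity signal was measured by AlphaScreen after 20 min with beads.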
JMJD2A Tudor – qHTS Assay for Inhibitors of JMJD2A-Tudor Domain; AlphaScreen JMJD2A-Tudor / H3K4me3 peptide binding; Lysine-specific demethylase 4A (Homo sapiens), O75164; AID 504339, 2011; Potency, µM (series often up to 114 µM), without a hit: at the highest dose activity change, negative = inhibition, usual class: inhibitors; actives 4.4% (n = 390,000); also: % is scaled to controls: 0 for no effect and ±100 for the full control effect; nearly all actives have a fitted effect of over 50% in size
PLK1 PBD inh – qHTS for Inhibitors of PLK1-PDB (polo-like kinase 1 - polo-box domain): Primary Screen | AID 720504, 2013 | Plk1 PBD binding of FITC phosphopeptide, fluorescence polarization | Potency, µM, inactives show max response, negative = inhibition, usual class: inhibitors | actives 2.8% (n = 360,000) | Serine/threonine-protein kinase PLK1 (Homo sapiens), P53350; also: series mostly up to about 57 µM; % is scaled to controls: 0 for no effect and ±100 for the full control effect; nearly all actives have a fitted effect of over 65% in size
Target sequence (P53350 whole entry, looked up, the tested form may be a part): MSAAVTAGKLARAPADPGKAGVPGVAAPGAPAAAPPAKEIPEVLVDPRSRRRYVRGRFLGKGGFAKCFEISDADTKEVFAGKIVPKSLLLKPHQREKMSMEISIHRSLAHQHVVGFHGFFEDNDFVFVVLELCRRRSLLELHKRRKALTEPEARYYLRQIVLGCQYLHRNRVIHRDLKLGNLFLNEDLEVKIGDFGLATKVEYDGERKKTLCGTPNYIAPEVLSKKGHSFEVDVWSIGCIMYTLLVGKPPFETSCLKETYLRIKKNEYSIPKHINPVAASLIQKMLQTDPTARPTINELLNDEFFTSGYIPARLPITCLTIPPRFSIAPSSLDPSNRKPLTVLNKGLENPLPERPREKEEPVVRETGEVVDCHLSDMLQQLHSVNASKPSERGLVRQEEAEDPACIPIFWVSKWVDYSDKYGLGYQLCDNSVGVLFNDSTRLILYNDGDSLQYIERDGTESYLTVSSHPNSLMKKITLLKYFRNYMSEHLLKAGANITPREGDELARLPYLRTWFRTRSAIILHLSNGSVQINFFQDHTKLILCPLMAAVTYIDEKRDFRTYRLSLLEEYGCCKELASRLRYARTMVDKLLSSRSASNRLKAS
G9a block – qHTS Assay for Inhibitors of Histone Lysine Methyltransferase G9a; Histone-lysine N-methyltransferase EHMT2 (Homo sapiens), Q96KQ7; G9a H3K9 monomethylation, AlphaScreen, 2 h; Potency, µM (highest dose often 102 µM), for inactives: at the highest dose activity, negative = inhibition, hits mostly inhibitors; actives 8.8% (n = 350,000); AID 504332, 2011; also: % is scaled to controls: 0 for no effect and ±100 for the full control effect; nearly all actives have a fitted effect of over 75% in size
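Compounds were preincubated with 20 nM G9a for 15 min, after which biotinylated H3K9 peptide (500 nM) and SAM (20 uM) started a 2 h room-temperature reaction. Monomethylated product was quantified by antibody-based AlphaScreen chemiluminescence.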
Sfp inh – qHTS Assay for Inhibitors of Bacillus subtilis Sfp phosphopantetheinyl transferase (PPTase). Potency, µM, inactives show largest response in the series, negative = inhibition, hits mostly inhibitors. Biochemical Sfp PPTase activity, qHTS. 4'-phosphopantetheinyl transferase ffp (Bacillus subtilis), Q9F4F7. actives 3.5% (n = 310,000);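 also: the enzyme is Sfp with the accession as filed and its product quenches rhodamine fluorescence; 0% = enzyme reaction without inhibitor and -100% = no enzyme wells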
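Compounds were incubated with enzyme (final 15 nM) for 15 min at room temperature before substrate addition started the reaction. Fluorescence at 525 nm excitation, 598 nm emission was recorded immediately and after 30 minutes.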
* hit, by the source's call; ! = not confirmed by another sample; [ ] = another dose, or the depositor's remark. Calls follow the shape of the dose curve; as a rule, active = well fitted curve in the direction sought with a large enough effect; inconclusive = small, poorly fitted or top-dose-only effect, or another doubt; inactive = no such curve, though single readings can be large; an effect the other way counts as inactive or inconclusive. Potency is read from the fitted curve at half-maximal effect.

Screening CNCc1ccc(OCc2ccccc2)c(OC)c1 returned HP1b chromo inh 62%, BAZ2B inh 8%, JMJD2A Tudor 0%[57.1 µM], PLK1 PBD inh -11%, G9a block inconclusive and Sfp inh 5%.
Cc1c(C(=O)N2CCN(Cc3ccccc3)CC2)oc2c1C(=O)CC(C)(C)C2 was read as HP1b chromo inh 18%, BAZ2B inh 79µM*, JMJD2A Tudor -17%, PLK1 PBD inh inconclusive, G9a block 35µM* and Sfp inh -28%.
For COc1ccc(CN2CCNC(=O)C2CC(=O)NC2CCCC2)cc1OC (stereo unspecified) the results were HP1b chromo inh 4%, BAZ2B inh -31%, JMJD2A Tudor inconclusive, PLK1 PBD inh -15%, G9a block 71µM* and Sfp inh 10%.
For Cc1ccc(-c2nc3nc(C)cc(C)n3c2Nc2ccc3c(c2)OCCO3)cc1 the results were HP1b chromo inh -18%, BAZ2B inh inconclusive, JMJD2A Tudor inconclusive and G9a block inconclusive.
Screening Cc1ccccc1CC1SC(N=C(N)N)=NC1=O (stereo unspecified) returned HP1b chromo inh 35%, BAZ2B inh 3%, JMJD2A Tudor inconclusive, PLK1 PBD inh -7%, G9a block -7% and Sfp inh 8%.
Screening CCOC(=O)C1CCCN(C(=O)c2cc3ccc(OC)cc3[nH]2)C1 (stereo unspecified) returned HP1b chromo inh -3%, BAZ2B inh -28%, JMJD2A Tudor -11%, PLK1 PBD inh 0%, G9a block 8% and Sfp inh 6%.
Screening CCN(CC(=O)Nc1ccc(NC(C)=O)cc1)C(=O)CCCSc1nc2ccccc2[nH]1 returned HP1b chromo inh 9%, BAZ2B inh 9%, JMJD2A Tudor -10%, PLK1 PBD inh -1% and G9a block 50µM*.
`COc1cccc(-n2c(=O)c3cc(OC)c(OC)cc3n(CC(=O)Nc3cc(C)[nH]n3)c2=O)c1` gave HP1b chromo inh 34%, BAZ2B inh 50µM*, JMJD2A Tudor -18%, PLK1 PBD inh -14%, G9a block inconclusive and Sfp inh 23%.
For CCO[C@@H]1OC(C(=O)N2CCOCC2)=C[C@H](c2coc3ccccc3c2=O)[C@H]1CCCO the results were HP1b chromo inh 34%, BAZ2B inh 2%, JMJD2A Tudor -32%, PLK1 PBD inh -2%, G9a block 25%[59 µM] and Sfp inh 9%.
`COc1ccc2c(c1)-c1nc(/N=C/c3c(O)ccc4ccccc34)sc1CC2` gave HP1b chromo inh inconclusive, BAZ2B inh inconclusive, JMJD2A Tudor 40µM*, PLK1 PBD inh inconclusive, G9a block 1.6µM* and Sfp inh -26%.
For CC1=C(C(=O)OCc2ccccc2)C(c2ccc(N(C)C)cc2)NC(=O)N1 (stereo unspecified) the results were HP1b chromo inh -24%, BAZ2B inh inconclusive, JMJD2A Tudor inconclusive, PLK1 PBD inh 1%, G9a block 10µM* and Sfp inh 2%.
`CC(=O)c1ccc(NC(=O)c2noc3c2CCC3)cc1` gave HP1b chromo inh inconclusive, BAZ2B inh 56µM*, JMJD2A Tudor -15%[11.4 µM], PLK1 PBD inh -23%, G9a block 40µM* and Sfp inh -5%.
`CC1C/C(=C/c2cccs2)C(=O)/C(=C/c2cccs2)C1` (stereo unspecified) gave HP1b chromo inh inconclusive, BAZ2B inh inconclusive, JMJD2A Tudor inconclusive, PLK1 PBD inh -4%, G9a block 35µM* and Sfp inh -5%.
For Cc1nn(CC(=O)NCCCN2CCCC2)c(=O)c2nn(-c3ccccc3)c(C)c12 the results were HP1b chromo inh 59%, BAZ2B inh -11%, JMJD2A Tudor -7%, PLK1 PBD inh -9%, G9a block inconclusive and Sfp inh 8%.
Screening COc1ccccc1-c1nn(CCC(=O)Nc2ccccc2)c2nc(C)cc(C)c12 returned HP1b chromo inh 24%, BAZ2B inh -7%, JMJD2A Tudor -10% and G9a block 1%[59 µM].
`COc1ccccc1-c1cc(C(=O)Nc2sc3c(c2C#N)CCC(C)C3)c2ccccc2n1` (stereo unspecified) gave HP1b chromo inh -20%, BAZ2B inh -5%, JMJD2A Tudor 8%[11.4 µM], PLK1 PBD inh 27µM*, G9a block 14%[2.33 µM] and Sfp inh inconclusive.
For CCOC(=O)COc1ccccc1C1C(C(=O)OC)=C(C)NC2=C1C(=O)c1ccccc12 (stereo unspecified) the results were HP1b chromo inh inconclusive, BAZ2B inh 40µM*, JMJD2A Tudor 40µM* and G9a block 13µM*.
`Cc1cccc(NC(=O)c2ccc3c(c2)OCCO3)c1` gave HP1b chromo inh -14%, BAZ2B inh -3%, JMJD2A Tudor -4%, PLK1 PBD inh -8%, G9a block 3% and Sfp inh 5%.
For COc1ccccc1/C=C/c1nc(S(=O)(=O)c2ccccc2)c(NCCN(C)C)o1 the results were HP1b chromo inh 29%, BAZ2B inh -18%, JMJD2A Tudor inconclusive, PLK1 PBD inh 30µM*, G9a block inconclusive and Sfp inh -2%.
`O=C(CN1C(=O)c2ccccc2S1(=O)=O)NCCc1ccc(F)cc1` gave HP1b chromo inh 29%, JMJD2A Tudor -11% and PLK1 PBD inh -12%.
Screening N#CCC(=O)NN returned G9a block 17%[12.7 µM] and Sfp inh 8%.
Screening [C-]#[N+]/C(C#N)=C\c1cc(C(C)(C)C)c(O)c(C(C)(C)C)c1 returned Sfp inh 45µM*.
Screening COc1ccc(C2CC(c3ccccc3)Oc3cc4c(cc32)OCO4)cc1 (stereo unspecified) returned HP1b chromo inh inconclusive, JMJD2A Tudor 35µM* and Sfp inh 45µM*!.
For Cc1cc(C(=O)C(C(c2ccccc2)N2CCOCC2)N2CCOCC2)ccc1Cl (stereo unspecified) the results were HP1b chromo inh 15%, JMJD2A Tudor -9% and PLK1 PBD inh -18%.
`O=C(c1cc2ccccc2cc1O)N1CCCC(C(F)(F)F)C1` (stereo unspecified) gave HP1b chromo inh 26%, BAZ2B inh 79µM*, JMJD2A Tudor -15%, PLK1 PBD inh -18% and Sfp inh -12%.

Screening data: PubChem, National Center for Advancing Translational Sciences (NCATS)
